Inconclusive results are not listed. Where a call stands in place of a potency, no number is given. The source made the active and inactive calls. Unless noted, the call rests on the fitted dose curve; in most records, active means well fitted curve in the direction sought with a large enough effect in the repeat runs; inconclusive means weak or mixed curves; inactive means no such curve, though single readings can be large; an effect the other way counts as inactive or inconclusive. Positions of bridges follow the written chain, without caps; N, C: chain ends. Non-standard residues stand in square brackets, D forms with d. Residues, ends and D or L forms follow the SMILES beside them. ξ: configuration not given here. *: point of attachment. d(aThr) = C[C@@H](O)[C@@H](N)C(=O)O; ξThr(3R) = C[C@@H](O)C(N)C(=O)O; X3 = CC[C@@H](C)CCCCC(=O)*; dDab = NCC[C@@H](N)C(=O)O
Assays:
[1] = qHTS assay to identify small molecule antagonists of the thyroid receptor (TR) signaling pathway - cell viability counter screen (AID 743064); further: nearly all actives have a fitted effect of over 50% in size; further: potency means the concentration at half of the fitted maximal effect
Summary of the method: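 Viability of T3-stimulated (1 nM final) GH3.TRE-Luc cells is measured by CellTiter-Fluor fluorescence after 23.5 h compound exposure at 37 °C plus 30 min reagent incubation.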

[2] = qHTS assay to identify small molecule antagonists of the thyroid receptor (TR) signaling pathway (AID 743065); further: potency means the concentration at half of the fitted maximal effect; nearly all actives have a fitted effect of over 55% in size
Summary of the method: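 GH3.TRE-Luc rat pituitary cells (two TREs driving luciferase) were dosed with compound, then stimulated with 1 nM T3 (final) for 23.5 h at 37 C. ONE-Glo luminescence was the read-out, with CellTiter-Fluor fluorescence as the cytotoxicity counter-screen.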

[3] = qHTS assay to identify small molecule antagonists of the estrogen receptor alpha (ER-alpha) signaling pathway - cell viability counter screen (AID 743074; calls by dose curve;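 further: HEK293 cells carrying ER-alpha-UAS-bla reporter stimulated with 17beta-estradiol; nearly all actives have a fitted effect of over 45% in size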; further: potency means the concentration at half of the fitted maximal effect)
[4] = qHTS assay to identify small molecule antagonists of the estrogen receptor alpha (ER-alpha) signaling pathway using the BG1 cell line - cell viability counter screen (AID 743081);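 further: compound given together with 17beta-estradiol as the ER stimulus; nearly all actives have a fitted effect of over 45% in size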; further: potency means the concentration at half of the fitted maximal effect
Aromatase (Homo sapiens) = Aromatase (Homo sapiens) (UniProt P11511); assay: qHTS assay to identify aromatase inhibitors (AID 743083); further: nearly all actives have a fitted effect of over 55% in size; further: potency means the concentration at half of the fitted maximal effect
Chain of Aromatase (Homo sapiens) (P11511 whole entry, looked up): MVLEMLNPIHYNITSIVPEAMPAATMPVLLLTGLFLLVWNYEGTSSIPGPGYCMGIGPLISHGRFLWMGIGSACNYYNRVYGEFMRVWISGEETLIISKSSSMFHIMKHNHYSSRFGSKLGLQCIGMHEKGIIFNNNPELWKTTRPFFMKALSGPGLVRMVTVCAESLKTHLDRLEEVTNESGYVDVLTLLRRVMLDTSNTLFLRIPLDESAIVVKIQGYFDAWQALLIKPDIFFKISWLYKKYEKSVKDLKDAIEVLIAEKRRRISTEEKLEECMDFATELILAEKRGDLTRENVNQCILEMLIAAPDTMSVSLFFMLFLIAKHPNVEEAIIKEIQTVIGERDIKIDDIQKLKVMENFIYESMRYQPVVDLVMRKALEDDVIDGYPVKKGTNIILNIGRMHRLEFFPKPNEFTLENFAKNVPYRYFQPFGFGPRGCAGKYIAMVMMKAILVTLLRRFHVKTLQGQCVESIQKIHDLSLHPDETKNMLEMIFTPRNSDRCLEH

[5] = target: Estrogen receptor (Homo sapiens) (UniProt P03372); assay: qHTS assay to identify small molecule agonists of the estrogen receptor alpha (ER-alpha) signaling pathway (AID 743075; calls by dose curve;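 further: HEK293 GripTite cells with ER-alpha and UAS-driven beta-lactamase reporter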)
Chain of Estrogen receptor (Homo sapiens) (P03372 whole entry, looked up): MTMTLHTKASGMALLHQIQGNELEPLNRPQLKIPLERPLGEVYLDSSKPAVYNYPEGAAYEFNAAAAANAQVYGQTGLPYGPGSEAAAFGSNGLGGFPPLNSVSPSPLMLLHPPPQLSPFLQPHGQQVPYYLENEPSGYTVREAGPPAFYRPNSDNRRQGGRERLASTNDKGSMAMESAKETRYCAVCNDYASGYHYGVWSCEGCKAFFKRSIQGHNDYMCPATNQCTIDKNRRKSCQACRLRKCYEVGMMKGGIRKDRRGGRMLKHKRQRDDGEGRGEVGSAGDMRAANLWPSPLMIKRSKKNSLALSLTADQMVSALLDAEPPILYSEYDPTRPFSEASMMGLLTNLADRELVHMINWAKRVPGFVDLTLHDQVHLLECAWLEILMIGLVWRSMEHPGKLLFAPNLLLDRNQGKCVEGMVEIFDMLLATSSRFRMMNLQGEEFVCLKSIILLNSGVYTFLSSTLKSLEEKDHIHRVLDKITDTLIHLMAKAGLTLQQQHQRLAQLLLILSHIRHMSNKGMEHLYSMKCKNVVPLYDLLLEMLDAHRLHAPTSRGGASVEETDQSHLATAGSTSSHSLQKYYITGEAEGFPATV

[6] = qHTS assay to identify small molecule antagonists of the estrogen receptor alpha (ER-alpha) signaling pathway using the BG1 cell line (AID 743080; calls by dose curve;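 further: BG1 cells stimulated with 17beta-estradiol alongside compound; nearly all actives have a fitted effect of over 25% in size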; further: potency means the concentration at half of the fitted maximal effect)
Summary of the method: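 BG1-Luc-4E2 cells (endogenous full-length ER-alpha, stable 4×ERE-luciferase) were starved 5 days in phenol-red-free medium with 10% charcoal-stripped FBS, plated 24 h, then given compound plus 17beta-estradiol for 21.5 h at 37 C; ONE-Glo luminescence read after 30 min.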

[7] = test system: thyroid hormone receptor (rat, GH3 cells); assay: qHTS assay to identify small molecule agonists of the thyroid receptor (TR) signaling pathway (AID 743066; calls by dose curve)
[8] = target: Estrogen receptor (Homo sapiens) (UniProt P03372); assay: qHTS assay to identify small molecule antagonists of the estrogen receptor alpha (ER-alpha) signaling pathway (AID 743069; active means well fitted curve in the direction sought with a large enough effect in the signal ratio in the repeat runs, not every such curve was filed as active; the % refers to the signal ratio)
Summary of the method: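 Beta-lactamase FRET fluorescence is read after 2 hr at room temperature with LiveBLAzer B/G substrate. Before that, ER-alpha-bla HEK293 cells sit 4 hr after plating, then receive compound plus 17beta-estradiol and incubate 18 hr at 37C.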

[9] = target: Estrogen receptor (Homo sapiens) (UniProt P03372); assay: qHTS assay to identify small molecule agonists of the estrogen receptor alpha (ER-alpha) signaling pathway using the BG1 cell line (AID 743079); details: BG1Luc4E2 cells, ERE-luciferase agonist, 22 h; activation: at 70.3 µM (top of the series); further: nearly all actives have a fitted effect of over 20% in size

SMILES	Potency [1]	Potency [2]	Potency [3]	Potency [4]	Potency (Aromatase (Homo sapiens))	Potency [5]	Potency [6]	Potency [7]	Potency [8]	Potency [9]
CCCCCCOc1ccc(C(=N)N(CCCC)CCCC)c2ccccc12	5.31 µM (active)	5.31 µM (active)	9.52 µM (active)	33.5 µM (active)	13.3 µM (active)					
CN=C1C=CC(=C(c2ccc(N(C)C)cc2)c2ccc(N(C)C)cc2)C=C1	3.35 µM (active)	2.37 µM (active)	9.52 µM (active)	11.9 µM (active)	1.33 µM (active)					
CCCCCCCCCCCCCC[n+]1ccc(C)cc1	7.5 µM (active)	4.73 µM (active)			8.41 µM (active)	inactive				
CCN(CC)c1ccc(C(=C2C=CC(=[N+](CC)CC)C=C2)c2ccccc2)cc1	0.335 µM (active)	0.335 µM (active)	4.77 µM (active)		3.35 µM (active)		5.96 µM (active)			
O=C1CSC2(CCN(CCCN3c4ccccc4Sc4ccc(Cl)cc43)CC2)N1	10.6 µM (active)	10.6 µM (active)				inactive				
CCNC(=O)[C@@H]1CCCN1C(=O)[C@H](CCCN=C(N)N)NC(=O)[C@H](CC(C)C)NC(=O)[C@@H](Cc1c[nH]c2ccccc12)NC(=O)[C@H](Cc1ccc(O)cc1)NC(=O)[C@H](CO)NC(=O)[C@H](Cc1c[nH]c2ccccc12)NC(=O)[C@H](Cc1cnc[nH]1)NC(=O)[C@@H]1CCC(=O)N1	1.5 µM (active)	1.33 µM (active)	10.7 µM (active)	10.6 µM (active)	13.3 µM (active)					
C=C1C(=C/C=C2\CCC[C@]3(C)[C@@H]([C@H](C)CCCC(C)(C)O)CC[C@@H]23)C[C@@H](O)C[C@@H]1O	23.7 µM (active)	13.3 µM (active)	23.9 µM (active)	2.37 µM (active)	inactive	inactive	29.8 µM (active)			
C=C1CC[C@H](O)CC1=C/C=C1\CCC[C@]2(C)[C@@H]([C@H](C)CCCC(C)(C)O)CC[C@@H]12	11.9 µM (active)	6.68 µM (active)	23.9 µM (active)	inactive	inactive	inactive				
COc1cc(NCCCC(C)N)c2ncccc2c1 (centres undefined)	15 µM (active)		inactive	18.8 µM (active)		inactive		inactive	inactive	
C/C=C(/CC[C@@H](C)[C@H]1CC[C@H]2C3=CC[C@H]4[C@H](C)[C@@H](O)CC[C@]4(C)[C@H]3CC[C@]12C)C(C)C	inactive		inactive	inactive	inactive			inactive		
COc1ccc(C[C@@H](C)NC[C@H](O)c2ccc(O)c(NC=O)c2)cc1	inactive			inactive		inactive	inactive	inactive	inactive	inactive
CNCC(O)c1ccc(OC(=O)C(C)(C)C)c(OC(=O)C(C)(C)C)c1 (centres undefined)	12.7 µM (active)		inactive		inactive	inactive	inactive	inactive	inactive	inactive
CCCCCCCCCCCCCCCCCC(=O)[O][Al]	inactive			inactive	inactive	inactive	inactive	inactive	inactive	inactive
CC[C@@H](C)CCCCC(=O)N[C@H](CCN)C(=O)N[C@@H](C(=O)N[C@H](CCN)C(=O)N[C@@H]1CCNC(=O)C([C@@H](C)O)NC(=O)[C@@H](CCN)NC(=O)[C@@H](CCN)NC(=O)[C@@H](CC(C)C)NC(=O)[C@@H](Cc2ccccc2)NC(=O)[C@@H](CCN)NC1=O)[C@@H](C)O (stereo partly drawn) (X3-[dDab][d(aThr)][dDab][dDab][dDab][dF][dL][dDab][dDab][ξThr(3R)]; lactam 4-C)	inactive		inactive	inactive	inactive			inactive		
COC(=O)[C@H]1[C@H]2C[C@@H]3c4[nH]c5cc(OC)ccc5c4CCN3C[C@H]2C[C@@H](OC(=O)/C=C/c2cc(OC)c(OC)c(OC)c2)[C@@H]1OC	inactive		inactive	inactive	inactive	inactive	inactive	inactive	inactive	inactive
CO[C@H]1O[C@@H]2O[C@@]3(C)CC[C@H]4[C@H](C)CC[C@@H]([C@H]1C)[C@@]24OO3	inactive		inactive	inactive	inactive	inactive	inactive	inactive	inactive	inactive
O.O=C([O-])CC([S-])C(=O)[O-].[Au+].[Na+].[Na+] (centres undefined)	inactive		inactive	inactive	inactive	inactive	inactive	inactive	inactive	inactive
N[C@H](CCC(=O)O)C(=O)O	inactive		inactive	inactive	inactive	inactive	inactive	inactive	inactive	inactive
CN1[C@@H]2CCC[C@H]1CC(NC(=O)c1nn(C)c3ccccc13)C2 (some centres undefined)	inactive		inactive	inactive	inactive	inactive	inactive	inactive	inactive	inactive

From PubChem BioAssay (Tox21)
